The source of these data is PubChem BioAssay AID434936 (National Center for Advancing Translational Sciences (NCATS), 2010).

Results filed as inconclusive are left out. Calls of active or inactive are those of the source. Calls come from the whole dose curve; as a rule, active = well fitted curve in either direction with a large enough effect; inconclusive = small, poorly fitted or top-dose-only effect; inactive = flat fitted curve, though single readings scatter.

In this experiment the target is Neuropeptide S receptor (Homo sapiens) (UniProt Q6W5P4). Description: Confirmation Concentration-Response Assay for Antagonists of the Neuropeptide S Receptor: Robust Characterization of cAMP Signal Transduction. The following applies: CHO-NPSR cells, NPS-stimulated cAMP TR-FRET; series mostly up to 50.7 µM; activity, negative = inhibition: at the top concentration. The text has this: NIH Chemical Genomics Center [NCGC] NIH Molecular Libraries Probe Production centers Network [MLPCN] MLPCN Grant: X01-DA026210-01 Assay Submitter (PI): Heilig, Markus Alexander NCGC Assay Overview: Neuropeptide S receptor (NPSR), previously known as GPR154, is a recently de-orphanized G protein coupled receptor. Its endogenous ligand is the 20 amino acids peptide Neuropeptide S (NPS). […] NPS and its receptor are found in various tissues. Specifically they are highly expressed in brain areas that have been implicated in modulation of arousal, stress and anxiety. Central administration of NPS in mice produces an unusual profile of activity by inducing wakefulness and arousal, while at the same time suppressing anxiety. Therefore, NPSR may represent a novel drug target for the treatment of sleep and anxiety disorders. To identify NPSR antagonists, we developed a cell-based cAMP assay. NPS can stimulate the production of cAMP in Chinese hamster ovary cells stably expressing NPS receptor. This change in intracellular cAMP level can be detected by a homogeneous LANCE cAMP assay based on the TR-FRET (time resolved fluorescence resonance energy transfer) between a europium-labeled cAMP tracer complex and a cAMP-specific antibody labeled with Alexa Fluor 647. The europium-labeled cAMP tracer complex is formed by the tight interaction between Biotin-cAMP (b-cAMP) and streptavidin labeled with Europium-W8044 chelate (Eu-SA). Light pulse at 320 nm excites the europium of the cAMP tracer and the energy emitted is transferred to the Alexa molecule bound to the cAMP antibody, generating a TR-FRET signal at 665 nm. Residual energy from the europium will produce a light at 620 nm. The native unlabeled cAMP from cell lysates competes with the europium-cAMP tracer for antibody binding and reversely reduces the emission signal of Alexa by interrupting FRET between the two labeled molecules. Both emission signals from the FRET donor (620 nm) and the acceptor (665 nm) can be detected by a plate reader in the TRF mode. Expression of result in fluorescence ratio (665 nm/620 nm) helps to normalize differences due to cell density and reagent dispensing. This assay was successfully optimized to a 1536-well plate format. Select compounds from the primary screen (AID 1461) were chosen for confirmation based on potency, efficacy, SAR, and activity across other assays in PubChem and at NCGC. Other compounds are analogs of active compounds from the primary screen. This particular assay uses a high density of sampling across concentration-response space to establish more confidence estimates of potency.
Neuropeptide S receptor (Homo sapiens), sequence (Q6W5P4 whole entry, looked up): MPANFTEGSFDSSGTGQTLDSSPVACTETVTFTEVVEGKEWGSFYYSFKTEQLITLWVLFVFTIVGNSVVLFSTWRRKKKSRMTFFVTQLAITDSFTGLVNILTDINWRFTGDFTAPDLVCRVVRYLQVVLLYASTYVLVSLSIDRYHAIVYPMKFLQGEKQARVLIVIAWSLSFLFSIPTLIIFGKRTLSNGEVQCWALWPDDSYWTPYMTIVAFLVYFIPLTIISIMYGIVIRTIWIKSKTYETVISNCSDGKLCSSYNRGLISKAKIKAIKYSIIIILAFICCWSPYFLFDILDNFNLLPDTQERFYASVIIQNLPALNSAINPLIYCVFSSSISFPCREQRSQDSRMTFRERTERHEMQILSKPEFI
NCGC Assay Protocol Summary: A Chinese hamster ovary (CHO) cell line stably expressing the NPS receptor (CHO-NPSR) was obtained from Dr. Heilig lab at NIAAA and maintained in F-12 Kaighn's media (Invitrogen, Carlsbad, CA, 21127) supplemented with 10 % FBS, 100 units/ml penicillin, 100 ug/ml streptomycin and 250 ug/ml geneticin at 37C, 5% CO2 in a humidified atmosphere. Before the assay, aliquots of cells were frozen and stored at -135C. The assay was performed in 1536-well format. Data are reported for both the ratio of the two emission wavelengths, and also for the component 'donor' channel, Em2=620. […] IC50 values were determined from concentration-response data modeled with the standard Hill equation. NPS 1536-well assay protocol: (1) Fresh or frozen CHO-NPSR cells were suspended in F-12 Kaighn's media supplemented with 10 % FBS, 100 units/ml penicillin and 100 ug/ml streptomycin. Cells were plated at 4 ul/well (1200 cells) to white, tissue culture treated 1536-well plates, and then cultured at 37C, 5 % CO2 for 16 to 30 hours. (2) Add 23 nl/well of compound in DMSO solution. The final titration for each compound was between 0.6 nM and 46 uM. […]
(In general: TR-FRET usually uses a lanthanide donor and a delayed reading to cut background.)
`COc1cccc(C2c3c(ncn(-c4cccc(Cl)c4)c3=N)Oc3ccc4ccccc4c32)c1` (stereo not given): the Potency is 8.67 µM (active).

In the case of `S=P(c1ccccc1)(c1ccccc1)c1c[n+](C/C=C/c2ccccc2)c2ccccn12`, the Potency is 0.56 µM (active). For `N=c1c2c(ncn1-c1ccccc1)Oc1ccc3ccccc3c1C2c1ccc2c(c1)CCO2` (stereo not given), the Potency is 2.18 µM (active). For `COc1ccc(C2c3c(n(CCCc4ccccc4)cnc3=N)Oc3ccc4ccccc4c32)cc1OC` (stereo not given), the Potency is 24.4 µM (active). Turning to `O=C(c1ccccc1)N(C(=O)c1ccccc1)c1ncnc2c1C(c1ccccc1)c1c(ccc3ccccc13)O2` (stereo not given), the Potency is 1.54 µM (active). With `Nc1ncnc2c1C(c1ccccc1)c1c(ccc3ccccc13)O2` (stereo not given), the Potency is 6.88 µM (active). For the compound `N=c1c2c(ccn1Cc1ccccc1)Oc1ccc3ccccc3c1C2c1ccccc1` (stereo not given), the Potency is 2.18 µM (active). The same measure, in the same setting: the value for `COc1cccc(C2c3c(ncn(-c4ccccc4OC)c3=N)Oc3ccc4ccccc4c32)c1` (stereo not given) was 4.34 µM (active); that for `O=C(Cc1ccccc1)Nc1ncnc2c1C(c1ccccc1)c1c(ccc3ccccc13)O2` (stereo not given) was 2.74 µM (active); that for `COc1ccc(-n2cnc3c(c2=N)C(c2cccc(OC)c2)c2c(ccc4ccccc24)O3)cc1` (stereo not given) was 6.88 µM (active).

For the compound `COc1cccc(C2c3c(ncn(-c4ccc(C)cc4)c3=N)Oc3ccc4ccccc4c32)c1` (stereo not given), the Potency is 8.67 µM (active).

With `COc1cccc(C2c3c(ncn(Cc4cccs4)c3=N)Oc3ccc4ccccc4c32)c1` (stereo not given), the Potency was 12.2 µM (active). `COc1cccc(C2c3c(ncn(-c4ccccc4)c3=N)Oc3ccc4ccccc4c32)c1OC` (stereo not given): the Potency is 4.34 µM (active). As to `COc1ccc(C2C3=C(N=CN(CCN4CCOCC4)C3N)Oc3ccccc32)cc1OC` (stereo not given), the “activity, negative = inhibition” value was -4.91% (inactive). On to `COc1cccc(C2c3c(ncn(-c4ccc(NC(C)=O)cc4)c3=N)Oc3ccc4ccccc4c32)c1` (stereo not given), for which the Potency was 12.2 µM (active).

In the case of `COc1ccc(C2c3c(ncn(CCN4CCOCC4)c3=N)Oc3ccc4ccccc4c32)cc1OC` (stereo not given), the Potency was 2.74 µM (active). Still for that read-out and setting: the value for `COc1cccc(C2c3c(ncn(CCN4CCOCC4)c3=N)Oc3ccc4ccccc4c32)c1` (stereo not given) was 12.2 µM (active); that for `N#CC1=C(NC=NCc2ccccc2)Oc2ccc3ccccc3c2C1c1ccccc1` (stereo not given) was 1.37 µM (active). In the case of `COc1cccc(C2c3c(ncn(-c4ccc(-c5ccccc5)cc4)c3=N)Oc3ccc4ccccc4c32)c1` (stereo not given), the “activity, negative = inhibition” value is -2.59% (inactive).

For the compound `COc1ccc(C2c3c(nc(CCCc4ccccc4)[nH]c3=O)Oc3ccc4ccccc4c32)cc1OC` (stereo not given), the “activity, negative = inhibition” value is 12.4% (inactive).

On to `CCOc1ccc(C2c3c(ncn(-c4ccccc4)c3=N)Oc3ccc4ccccc4c32)cc1OCC` (stereo not given), for which the Potency is 3.45 µM (active). In the case of `N=c1c2c(ccn1-c1ccccc1)Oc1ccc3ccccc3c1C2c1ccccc1` (stereo not given), the Potency is 1.09 µM (active).

As for `COc1cccc(C2c3c(ncn(-c4ccccc4Br)c3=N)Oc3ccc4ccccc4c32)c1` (stereo not given), the Potency is 9.72 µM (active). In the case of `COc1cccc(C2c3c(ncn(-c4ccc(Br)cc4)c3=N)Oc3ccc4ccccc4c32)c1` (stereo not given), the Potency is 12.2 µM (active). Turning to `COc1cccc(C2c3c(ncn(-c4cccc(Br)c4)c3=N)Oc3ccc4ccccc4c32)c1` (stereo not given), the Potency was 12.2 µM (active). For the compound `CCOC(=O)CCCC(=O)Nc1ncnc2c1C(c1ccccc1)c1c(ccc3ccccc13)O2` (stereo not given), the Potency is 2.44 µM (active). Consider `COc1cccc(C2c3c(ncn(-c4cccc(F)c4)c3=N)Oc3ccc4ccccc4c32)c1` (stereo not given), for which the Potency is 3.87 µM (active). For the compound `COc1cccc(C2c3c(ncn(-c4ccc(C#N)cc4)c3=N)Oc3ccc4ccccc4c32)c1` (stereo not given), the Potency is 12.2 µM (active). `N=c1c2c(ncn1-c1ccccc1)Oc1ccc3ccccc3c1C2c1ccc2c(c1)OCO2` (stereo not given): the Potency was 3.07 µM (active). Take `COc1cccc(C2c3c(ncn(-c4ccccc4Cl)c3=N)Oc3ccc4ccccc4c32)c1` (stereo not given): the Potency was 8.67 µM (active).

For the compound `COc1ccc2c(c1)Oc1ncn(CCN3CCOCC3)c(=N)c1C2c1ccc(OC)c(OC)c1` (stereo not given), the Potency was 13.7 µM (active).

For the compound `COc1cccc(C2c3c(ncn(-c4cccc(C#N)c4)c3=N)Oc3ccc4ccccc4c32)c1` (stereo not given), the Potency is 13.7 µM (active).

Take `COc1cccc(C2c3c(ncn(-c4ccccc4C(C)(C)C)c3=N)Oc3ccc4ccccc4c32)c1` (stereo not given): the Potency is 12.2 µM (active). With `COc1cccc(C2c3c(ncn(-c4ccccc4-c4ccccc4)c3=N)Oc3ccc4ccccc4c32)c1` (stereo not given), the Potency was 15.4 µM (active). Turning to `CCOC(=O)CCC(=O)Nc1ncnc2c1C(c1ccccc1)c1c(ccc3ccccc13)O2` (stereo not given), the Potency is 3.45 µM (active). For the compound `COc1ccc(C2c3ccccc3Oc3ncn(CCN4CCOCC4)c(=N)c32)cc1OC` (stereo not given), the Potency was 4.87 µM (active). Consider `CCOC(=O)c1ccc(-n2cnc3c(c2=N)C(c2cccc(OC)c2)c2c(ccc4ccccc24)O3)cc1` (stereo not given), for which the Potency is 10.9 µM (active). Still for that read-out and setting: the value for `Fc1ccc(-c2c(P(=S)(c3ccccc3)c3ccccc3)n3ccccc3[n+]2C/C=C/c2ccccc2)cc1` was 0.471 µM (active); that for `COc1ccc(C2c3c(ncn(CCCc4ccccc4)c3=N)Oc3ccc4ccccc4c32)cc1OC` (stereo not given) was 27.4 µM (active); that for `N=c1c2c(ncn1-c1ccccc1)Oc1ccc3ccccc3c1C2c1ccc2c(c1)OCCO2` (stereo not given) was 2.18 µM (active).
